This passage reports composite z-score and z-score results from PubChem BioAssay.

Test [1] has as its system Human papillomavirus type 1a protein E7 (residues 44-93). The test can be described thus: HPV1a E7 fragment binders on microarrays, primary screen, biochemical, small-molecule microarray, residues 44-93, 635 nm fluorescence (AID 1108).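 Note: E7 fragment applied at 1 µg/mL in TBST for 1 h at 4 C; score combines spot fluorescence with its signal to noise ratio.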 The note with it: small-molecule microarray binding, fluorescence 635 nm; higher = more signal.
Test [2] in a line: modulators of HCV replicon luciferase signal, primary screen, HCV replication inhibitor project, Huh7 cells, luciferase reporter (AID 1109).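 Note: huh7 hepatoma cells harbouring a luciferase neomycin HCV replicon reporter; luciferase luminescence as measure of HCV replicon replication; test concentration not given here.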 The note with it: 48 h, higher = more signal. (In antiviral work, replicon cells carry a viral genome segment that copies itself.)
The target of test [3] is Left-right determination factor 2 (Homo sapiens) (UniProt O00292). The test can be described thus: LEFTY2 binders on small-molecule microarrays, primary screen, biochemical, small-molecule microarray, 635 nm fluorescence scan (AID 1110). The note with it: LEFTY2 binding, higher = more signal.
Test [4] has as its target Calmodulin-1 (Homo sapiens) (UniProt P0DP23). Nature of the test: CALM1 binders on microarrays, EGTA buffer, profiling panel, biochemical, small-molecule microarray, Cy5-labelled CALM1 (AID 1111).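 Note: labelled calmodulin applied in Tris saline Tween buffer holding calcium plus EGTA and DTT.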 Particulars: Cy5-CALM1 binding fluorescence, higher = more signal.
Test [5] shares this target. Nature of the test: calcium-bound CALM1 binders on microarrays, profiling panel, artefact control for SMM control-protein annotation, biochemical, small-molecule microarray, Cy5-labelled CALM1, plus calcium (AID 1112).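 Note: score merges spot fluorescence with signal to noise from triplicate slides.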 Particulars: Cy5-CALM1 binding fluorescence, higher = more signal.
A short description of test [6]: small-molecule microarray binders of probe aWnt5a, primary screen, biochemical, biotinylated probe, 635/667 nm fluorescence (AID 1113).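 Note: score merges 667 nm fluorescence intensity with signal-to-noise per printed feature.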 Particulars: higher = more signal.
Test [7] is described as follows: small-molecule microarray binders of probe aShh, primary screen, biochemical, biotinylated probe, 635/667 nm fluorescence (AID 1114).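 Note: probe is biotin-labelled aShh protein from a stem cell growth factor screen; measures binding of labelled protein to compounds printed on the slide; score merges feature fluorescence at 667 nm with signal-to-noise.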 The note with it: higher = more signal.
A short description of test [8]: small-molecule microarray binders of probe aNog, primary screen, biochemical, biotinylated probe, 635/667 nm fluorescence (AID 1115).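 Note: probe is biotinylated aNog protein used at 0.15 µg/mL for 1 h at 4 C; z-score combines 667 nm fluorescence of each spot with its signal to noise.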 Particulars: higher = more signal.
In test [9] the target is Torsin-1A-interacting protein 1 (Homo sapiens) (UniProt Q5JTV8). Nature of the test: LAP1 binders from COS7 cell lysate, primary screen, small-molecule microarray, 635/667 nm fluorescence (AID 1116). The note with it: COS7-hLAP1 lysate binding, 635 nm fluorescence, higher = more signal.
Test [10] deals with Alpha-bungarotoxin (Bungarus multicinctus) (UniProt P60615). The test can be described thus: alpha-bungarotoxin binders on microarray, profiling panel, artefact control for SMM control protein annotation, biochemical, small-molecule microarray, Alexa647 label, 635/667 nm fluorescence (AID 1117). The note with it: alpha-BTX-A647 binding fluorescence, higher = more signal.

Molecules are shown by their SMILES.

Sequence of Alpha-bungarotoxin (Bungarus multicinctus) (P60615 whole entry, looked up): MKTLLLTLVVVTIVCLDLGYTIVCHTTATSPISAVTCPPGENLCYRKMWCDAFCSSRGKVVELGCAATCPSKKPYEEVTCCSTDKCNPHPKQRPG
Sequence of Left-right determination factor 2 (Homo sapiens) (O00292 whole entry, looked up): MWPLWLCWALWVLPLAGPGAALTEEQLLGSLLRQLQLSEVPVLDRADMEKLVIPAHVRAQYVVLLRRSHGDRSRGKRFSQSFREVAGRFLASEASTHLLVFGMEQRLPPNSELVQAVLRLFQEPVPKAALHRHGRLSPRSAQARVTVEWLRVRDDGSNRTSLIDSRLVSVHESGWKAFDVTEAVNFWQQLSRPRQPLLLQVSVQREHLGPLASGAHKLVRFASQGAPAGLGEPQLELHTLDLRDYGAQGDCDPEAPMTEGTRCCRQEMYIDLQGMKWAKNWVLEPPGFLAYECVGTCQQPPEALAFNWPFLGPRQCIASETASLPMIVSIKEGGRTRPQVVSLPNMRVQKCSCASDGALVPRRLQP
Sequence of Torsin-1A-interacting protein 1 (Homo sapiens) (Q5JTV8 whole entry, looked up): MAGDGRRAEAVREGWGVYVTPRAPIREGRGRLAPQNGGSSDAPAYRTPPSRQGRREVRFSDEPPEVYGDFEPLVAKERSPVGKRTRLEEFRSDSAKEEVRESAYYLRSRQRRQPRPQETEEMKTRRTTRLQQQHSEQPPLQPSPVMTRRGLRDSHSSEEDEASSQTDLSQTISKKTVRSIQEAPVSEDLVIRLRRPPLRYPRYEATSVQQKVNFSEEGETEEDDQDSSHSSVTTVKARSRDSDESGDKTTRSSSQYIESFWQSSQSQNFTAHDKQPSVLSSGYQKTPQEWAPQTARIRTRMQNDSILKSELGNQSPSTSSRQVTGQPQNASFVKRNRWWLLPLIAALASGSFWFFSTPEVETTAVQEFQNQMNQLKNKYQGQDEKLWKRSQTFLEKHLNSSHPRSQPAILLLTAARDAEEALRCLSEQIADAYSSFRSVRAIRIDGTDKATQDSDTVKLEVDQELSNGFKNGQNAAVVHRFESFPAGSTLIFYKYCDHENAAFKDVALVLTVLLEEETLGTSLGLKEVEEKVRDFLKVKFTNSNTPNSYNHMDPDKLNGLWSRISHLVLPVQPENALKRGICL

Take `Cc1cc2c(nc1C)CCCN2CC(O)CN1CCCc2nc(C)c(C)cc21`: the composite z-score was 0.142 in [1]; 0.368 in test [3]; 0.239 in test [4]; -0.322 in test [5]; 0.308 in test [6]; 0.699 in test [7]. Besides, the composite z-score in test [8] came out at 0.568; in [9], 3.26; in test [10] it was 1.42. Further, the z-score in test [2] was -0.107.

Consider `COC(=O)[C@@H]1CC[C@H](C)[C@@H](c2ccc(C)cc2)N1C(=O)c1ccc(C=NO[C@@H](C)c2cn([C@H](CO)Cc3ccccc3)nn2)cc1`, for which the composite z-score in [1] was 1.3; in test [3], 0.785; in test [4] it was -0.0062; in [5], -0.388; in test [6] it was 0.116; in [7] it was -0.0146. The composite z-score was -0.0554 in test [8], 0.641 in test [9] and 0.51 in test [10]. In test [2], the z-score was -2.25.

Take `CO[C@H]1COC(=O)CCC[C@@H](C)[C@H](OC)COC(=O)[C@@H](C)NC(=O)CC=C[C@@H]1C`: the composite z-score in test [1] was -1.44; in [3] it was 1.19; in test [4], -0.654; in test [5], -1.61; in [6], -0.117; in test [7], 0.0483. In addition, the composite z-score in test [8] is -0.0684; in test [9] it was 0.992; in test [10], -0.314. In addition, in test [2], the z-score was -1.29.

In the case of `COC(=O)[C@H](C)NC(=O)CCC1CC(OC(=O)NCc2ccc3c(c2)OCO3)CC2(CCCC(COC(=O)NCc3cccc(C(F)(F)F)c3)O2)O1` (stereo not given in full), the composite z-score in test [1] was 0.817; in [3], 1.11; in test [4] it was 0.601; in test [5], -0.311; in [6] it was -0.113; in test [7] it was 0.0756. Moreover, the figures for the composite z-score in [8], in [9] and in test [10] were 0.33, 0.794 and 0.446, respectively. The z-score in [2] was -1.79.

Consider `CC(C)=NOC[C@@H](C)[C@H](OCc1ccccc1)C(C)C`, for which the composite z-score in test [1] was -1.19; in test [3] it was -0.0001; in test [4], -0.211; in [5], -0.285; in [6] it was -0.0758; in [7], -0.0709. The composite z-score in test [8] is -0.402; in test [9], -0.368; in [10] it was 0.213. The compound further yielded a z-score in test [2] of -0.801.

In the case of `O=C1[C@H]2[C@H]3[C@H](O)[C@H](O)CC(=NO[C@@H]4O[C@H](CO)[C@@H](O)[C@H](O)[C@H]4O)[C@H]3CC[C@H]2C(=O)N1c1cccc(Oc2ccccc2)c1`, the composite z-score was 0.583 in [1]; 0.723 in test [3]; -0.0761 in [4]; -0.474 in [5]; -0.168 in test [6]; -0.349 in [7]. The composite z-score in test [8] is -0.129; in test [9], 0.675; in test [10] it was -0.0791. In [2], this compound gave a z-score of -0.243.

Consider `O=C1[C@H]2[C@H]3[C@H](O)[C@H](O)CC(=NOCc4ccccc4)[C@@H]3CC[C@H]2C(=O)N1C[C@@H]1CCCO1`, for which the composite z-score in test [1] is -0.236; in test [3], 0.316; in test [4], 0.583; in test [5], -0.0696; in [6], -0.117; in test [7], -0.0553. Besides, the composite z-score in test [8] was -0.158; in test [9], -0.126; in test [10] it was 0.879. Moreover, the z-score in test [2] came out at 0.189.

As for `CC(CCN1CCCCc2nc(C)c(C)cc21)=NOC[C@@H](C)[C@H](OCc1ccccc1)C(C)C`, the composite z-score in [1] is -0.824; in test [3] it was -1.47; in [4] it was -1.74; in test [5], -1.8; in [6], -0.335; in [7], -0.428. The composite z-score in [8] is -0.803; in test [9], -1.07; in test [10] it was -2.21. Moreover, the z-score in test [2] is -0.876.

Consider `C[C@H]1Cc2c(COc3ccccc3)nc3c(c2CO1)CN(CCOc1ccccc1)CC3`, for which the composite z-score was 1.14 in [1]; 0.635 in [3]; 0.625 in test [4]; -0.255 in test [5]; -0.172 in test [6]; 0.0144 in test [7]. Besides, the composite z-score is -0.502 in [8], 0.647 in test [9] and 0.161 in [10]. This compound also registered a z-score in test [2] of -0.228.

As for `CO[C@@H]1COC(=O)CC=C[C@@H](C)[C@H](OC)COC(=O)[C@@H](C)COC(=O)CC=C[C@H]1C`, the composite z-score in test [1] is -0.82; in test [3], 0.889; in test [4], -0.618; in [5], -1.59; in test [6] it was -0.237; in [7], -0.0553. For the same compound, the composite z-score in test [8] was -0.284; in test [9], 0.263; in [10], -0.864. In test [2], the z-score was determined as 0.0811.

On to `CC(C)CON=C1C[C@@H](O)[C@@H](O)[C@@H]2[C@@H]3C(=O)N(C(C)(C)C)C(=O)[C@@H]3CC[C@H]12`, for which the composite z-score in [1] is 1.05; in test [3], -0.23; in test [4], -0.302; in test [5] it was 0.412; in test [6] it was -0.124; in test [7] it was -0.262. Also, the composite z-score in [8] was found to be 0.0589; in test [9], 0.274; in test [10], 1.5. In addition, the z-score in [2] was -0.451.

On to `CO[C@H]1COC(=O)[C@@H](C)COC(=O)[C@@H](OCc2ccccc2)C=C[C@@H]1C`, for which the composite z-score is -0.193 in test [1]; 0.281 in test [3]; 0.0243 in test [4]; -0.642 in test [5]; -0.0346 in test [6]; -0.276 in test [7]. For the same compound, the composite z-score in test [8] was -0.37; in [9] it was -0.0153; in [10] it was -0.807. The same compound displayed a z-score in [2] of -1.38.

`CCN1C(=O)[C@H]2[C@H]3[C@H](O)[C@H](O)CC(=NOCC(C)C)[C@@H]3CC[C@H]2C1=O`: the composite z-score was 1.33 in test [1]; 0.32 in test [3]; -0.39 in [4]; -0.682 in test [5]; -0.096 in test [6]; -0.0709 in test [7]. For the same compound, the composite z-score in [8] is -0.255; in test [9], 0.317; in test [10] it was 0.13. The same compound yielded a z-score in [2] of -0.0305.

Regarding `CCOC(=O)[C@H](Cc1ccccc1)NC(=O)CCC1CC(OC(=O)NCc2cccc3ccccc23)CC2(CCCC(COC(=O)NCCC(C)C)O2)O1` (stereo not given in full), the composite z-score was -2.01 in [1]; 0.215 in test [3]; 0.56 in test [4]; -0.29 in test [5]; -0.13 in [6]; 0.0141 in [7]. For the same compound, the composite z-score in [8] is -0.372; in test [9], -0.0831; in test [10] it was 1.09. In [2], this compound returned a z-score of -0.134.

Consider `O=C(NN=C1C[C@@H](O)[C@@H](O)[C@@H]2[C@@H]3C(=O)N(C4CCCCC4)C(=O)[C@@H]3CC[C@@H]12)OCc1ccccc1`, for which the composite z-score in test [1] was -0.671; in [3], 0.482; in test [4] it was -0.367; in test [5], -0.606; in test [6] it was -0.115; in test [7], 0.0156. For the same compound, the figures for the composite z-score in [8], in [9] and in test [10] were -0.0522, -0.534 and -0.0382, respectively. The compound further registered a z-score in test [2] of -0.771.

Regarding `COC(=O)CC=C[C@@H](C)[C@@H](C=NO[C@@H](C)c1cn([C@H](CO)Cc2ccccc2)nn1)OC`, the composite z-score in test [1] was 0.939; in test [3], 0.499; in [4] it was -1.04; in test [5], -1.48; in test [6] it was -0.0944; in test [7], -0.138. For the same compound, the composite z-score in [8] was 0.15; in test [9], -0.0644; in test [10] it was -0.027. The z-score in test [2] turned out to be 0.0629.

Regarding `CC(C)=CCCC(C)=CCON=C1C[C@@H](O)[C@@H](O)[C@@H]2[C@@H]3C(=O)N(C4CCCCC4)C(=O)[C@@H]3CC[C@@H]12`, the composite z-score was 0.0997 in [1]; 0.464 in test [3]; -0.403 in test [4]; -1.15 in test [5]; -0.128 in test [6]; -0.209 in test [7]. The composite z-score in test [8] was -0.261; in test [9], 0.259; in test [10], -0.0585. Moreover, the z-score in test [2] is -0.471.
